This passage reports outcome and AC50 results from PubChem BioAssay (EPA / NIEHS).

Molecules are shown by their SMILES. Records with an inconclusive call do not appear. Calls of active or inactive are those of the source. The calls were made as follows: active = hit-call score of the fitted dose curve at least 0.9, where 1 is the maximum; inconclusive = response in the unintended direction; inactive = score below 0.9.

Peroxisome proliferator-activated receptor gamma (Homo sapiens), sequence (P37231 whole entry, looked up): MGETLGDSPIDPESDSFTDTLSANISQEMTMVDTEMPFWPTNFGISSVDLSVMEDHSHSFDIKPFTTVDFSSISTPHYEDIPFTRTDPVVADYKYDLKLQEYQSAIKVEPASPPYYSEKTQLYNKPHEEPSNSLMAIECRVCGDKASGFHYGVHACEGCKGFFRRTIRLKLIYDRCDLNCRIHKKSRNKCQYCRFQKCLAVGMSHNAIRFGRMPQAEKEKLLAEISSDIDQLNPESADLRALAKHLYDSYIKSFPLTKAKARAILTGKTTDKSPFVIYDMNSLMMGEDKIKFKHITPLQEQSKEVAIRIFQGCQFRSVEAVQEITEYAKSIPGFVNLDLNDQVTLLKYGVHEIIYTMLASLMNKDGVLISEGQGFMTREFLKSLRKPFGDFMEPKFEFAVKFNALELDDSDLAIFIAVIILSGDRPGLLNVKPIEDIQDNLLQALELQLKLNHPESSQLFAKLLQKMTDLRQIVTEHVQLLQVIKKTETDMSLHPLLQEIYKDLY
mouse Peroxisome Proliferator-activated Receptor gamma (PPARg), Pparg (gene 19016), sequence (P37238 whole entry, looked up): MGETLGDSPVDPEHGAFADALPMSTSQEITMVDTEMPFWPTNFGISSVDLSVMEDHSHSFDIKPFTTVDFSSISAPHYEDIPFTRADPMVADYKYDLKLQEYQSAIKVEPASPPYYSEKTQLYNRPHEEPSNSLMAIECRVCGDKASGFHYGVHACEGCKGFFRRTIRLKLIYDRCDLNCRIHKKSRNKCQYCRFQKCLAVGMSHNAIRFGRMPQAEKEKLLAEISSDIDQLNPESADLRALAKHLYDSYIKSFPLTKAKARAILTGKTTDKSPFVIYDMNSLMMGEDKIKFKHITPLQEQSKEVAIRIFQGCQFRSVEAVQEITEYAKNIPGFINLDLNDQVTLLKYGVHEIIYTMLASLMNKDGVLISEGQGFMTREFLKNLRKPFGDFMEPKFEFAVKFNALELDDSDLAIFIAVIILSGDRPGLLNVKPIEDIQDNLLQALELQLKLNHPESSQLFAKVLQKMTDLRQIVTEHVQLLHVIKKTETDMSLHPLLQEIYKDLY

Tested on in the first test: not listed separately
The test is described as follows: ATG_M_19_XSP1: Attagene TRANS-FACTORIAL Multi-Species (XSP1) HepG2 Assay for M19 Transcription Factor (Internal Marker) (AID 2283798). The essentials:
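Readout is reporter mRNA induction quantified via RT-PCR, 6-FAM labeling, HpaI digestion and capillary electrophoresis, fitted in the positive direction versus DMSO baseline. Transfected HepG2 cells exposed 24 h, medium including 3 nM 6-alpha-fluorotestosterone.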
Turning to `CCCCC(CC)CN1C(=O)C2C3C=CC(C3)C2C1=O` (configuration not stated), the outcome was inactive.

For the molecule `CC1(C)C(C=C(Cl)Cl)C1C(=O)OCc1cccc(Oc2ccccc2)c1` (configuration not stated), the outcome was inactive.

Turning to `CCCCC(CC)COC(=O)c1ccccc1C(=O)O` (configuration not stated), the call was inactive.

Tested on in the next test: not listed separately
Briefly: ATG_M_32_XSP1: Attagene TRANS-FACTORIAL Multi-Species (XSP1) HepG2 Assay for M32 Transcription Factor (Internal Marker) (AID 2283799). The essentials: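 Reporter transcripts from the M32 internal-control unit measured by RT-PCR, FAM labelling, HpaI digestion and capillary electrophoresis after 24 h compound exposure of transfected HepG2, 3 nM 6-alpha-fluorotestosterone included; DMSO baseline, positive-direction fit.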
In the case of `CCCCC(CC)CN1C(=O)C2C3C=CC(C3)C2C1=O` (configuration not stated), the call was inactive.

Regarding `C=CCOC(Cn1ccnc1)c1ccc(Cl)cc1Cl` (configuration not stated), the molecule was called inactive.

Take `CCCCC(CC)COC(=O)c1ccccc1C(=O)O` (configuration not stated): the call was inactive.

For the next test, the target named is Peroxisome proliferator-activated receptor gamma (Homo sapiens) (UniProt P37231). Briefly: ATG_hPPARg_XSP1: Attagene TRANS-FACTORIAL Multi-Species (XSP1) HepG2 Assay for human Peroxisome Proliferator-activated Receptor gamma (PPARg) (AID 2283800). On the procedure:
(§1) ATG_XSP1_multi-species_TRANS is a cell-based, multiplexed assay created by modifying the existing Attagene TRANS-FACTORIAL system to include a panel of nuclear receptors from some or all the following species: human (Homo sapiens), mouse (Mus musculus), frog (Xenopus laevis), zebrafish (Danio rerio), chicken (Gallus gallus), and turtle (Chrysemys picta). The ECOTOX-FACTORIAL format uses HepG2, a human liver cell line, with measurements taken at 24 hours after chemical dosing in a 24-well plate. Xsp1 included 3 nM 6-alpha-fluorotestosterone to partially stimulate the androgen receptor.ATG_hPPARg_XSP1 is one of 29 assay components measured or calculated from the ATG_XSP1_multi-species_TRANS assay. It is designed to make measurements of mRNA induction, a form of inducible reporter, as detected with fluorescence intensity signals by Reverse transcription polymerase chain reaction (RT-PCR) and Capillary electrophoresis technology.The assay endpoint ATG_hPPARg_XSP1 was analyzed in the positive analysis fitting direction relative to DMSO as the negative control and baseline of activity. Using a type of inducible reporter, measures of mRNA for gain-of-signal activity can be used to understand the reporter gene at the transcription factor-level as they relate to the gene PPARg. Furthermore, this assay endpoint can be referred to as a primary readout, because this assay has produced multiple assay endpoints where this one serves a reporter gene function. To generalize the intended target to other relatable targets, this assay endpoint is annotated to the nuclear receptor intended target family, where the subfamily is non-steroidal.
(§2) Human liver HepG2 cells are transiently transfected with multiple reporter transcription units (MRTUs) in 6-well plates using FuGene 6 reagent (Roche; 3 ml FuGene/1 mg DNA). The MRTU constructs are regulated by a cis-regulating element (promoter). […] A major difference between the CIS and TRANS system is that in CIS activities of endogenous TFs are measured, whereas the TRANS assay evaluates changes in activities of exogenous, chimeric NR-Gal4 proteins. […] At the end of 24 hour incubation, total RNA was isolated using TriZol reagent (Invitrogen). The isolated RNA is then reverse-transcribed using oligo(dT) primer and Mo-MLV reverse transcriptase (Invitrogen) with DNAse I (Ambion) treatment for 30 min. The one-tenth of the produced cDNA was amplified by PCR using Taq DNA polymerase (Invitrogen) and two reporter sequence-specific primers. The PCR products were fluorescently labeled by primer extension with 6-arboxyfluorescein (6-FAM) 5'-labeled reporter sequence-specific primer (2 min at 95 C, 20 s at 68 C and 10 min at 72 C) and these products were digested with 5U of HpaI (New England Biolabs) for 2h at 37 C. The fragments were purified using Qiaquick PCR columns (Qiagen), analyzed on an ABI 3130xL genetic analyzer (Applied Biosystems) with peak positions identified by using a set of X-rhodamine (ROX)-labeled MapMarker1000 molecular weight standards (BioVentures). The raw capillary electrophoresis data was processed using Attagraph software (Attagene).
On to `CC(=O)S[C@@H]1CC2=CC(=O)CC[C@]2(C)[C@H]2CC[C@@]3(C)[C@@H](CC[C@@]34CCC(=O)O4)[C@H]12`, for which the outcome was inactive.

Consider `CCCCC(CC)CN1C(=O)C2C3C=CC(C3)C2C1=O` (configuration not stated), for which the AC50 was 15.5 µM (active).

Consider `C=CCOC(Cn1ccnc1)c1ccc(Cl)cc1Cl` (configuration not stated), for which the AC50 is 100 µM (active).

With `CC(C)CCCCCCc1ccc(O)cc1`, the call was inactive.

As for `Oc1ccc(C(c2ccc(O)cc2)C(Cl)(Cl)Cl)cc1`, the molecule was called inactive.

Consider `O=C(c1ccc(O)cc1O)c1ccc(O)cc1O`, for which the call was inactive.

The subject of a further test is zebrafish Peroxisome Proliferator-activated Receptor gamma (PPARg), gene 557037. The test is described as follows: ATG_zfPPARg_XSP1: Attagene TRANS-FACTORIAL Multi-Species (XSP1) HepG2 Assay for zebrafish Peroxisome Proliferator-activated Receptor gamma (PPARg) (AID 2283801). The essentials: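 Trans-activation readout of chimeric zebrafish PPARg–GAL4 in transiently transfected human HepG2 cells, 24 h chemical exposure (medium includes 3 nM 6-alpha-fluorotestosterone). Reporter transcripts measured by RT-PCR and capillary electrophoresis, fitted as gain over DMSO.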
For the molecule `CC(=O)S[C@@H]1CC2=CC(=O)CC[C@]2(C)[C@H]2CC[C@@]3(C)[C@@H](CC[C@@]34CCC(=O)O4)[C@H]12`, the call was inactive.

For the molecule `CCCCC(CC)CN1C(=O)C2C3C=CC(C3)C2C1=O` (configuration not stated), the outcome was inactive.

As for `CC1(C)C(C=C(Cl)Cl)C1C(=O)OCc1cccc(Oc2ccccc2)c1` (configuration not stated), the molecule was classed as inactive.

Take `C=CCOC(Cn1ccnc1)c1ccc(Cl)cc1Cl` (configuration not stated): the result was inactive.

For the molecule `CC(C)CCCCCCc1ccc(O)cc1`, the result was inactive.

`CCCCC(CC)COC(=O)c1ccccc1C(=O)O` (configuration not stated): the AC50 was 64.2 µM (active).

On to `Oc1ccc(C(c2ccc(O)cc2)C(Cl)(Cl)Cl)cc1`, for which the outcome was inactive.

Another test has as its target mouse Peroxisome Proliferator-activated Receptor gamma (PPARg), Pparg (gene 19016) (UniProt P37238). The test is described as follows: ATG_mPPARg_XSP1: Attagene TRANS-FACTORIAL Multi-Species (XSP1) HepG2 Assay for mouse Peroxisome Proliferator-activated Receptor gamma (PPARg) (AID 2283802). On the procedure: as §1, with “receptor.ATG_mPPARg_XSP1” for “receptor.ATG_hPPARg_XSP1”, “ATG_mPPARg_XSP1” for “ATG_hPPARg_XSP1”
as §2
Consider `CC(=O)S[C@@H]1CC2=CC(=O)CC[C@]2(C)[C@H]2CC[C@@]3(C)[C@@H](CC[C@@]34CCC(=O)O4)[C@H]12`, for which the molecule was called inactive.

Turning to `CCCCC(CC)CN1C(=O)C2C3C=CC(C3)C2C1=O` (configuration not stated), the AC50 is 27.7 µM (active).

As for `C=CCOC(Cn1ccnc1)c1ccc(Cl)cc1Cl` (configuration not stated), the AC50 is 9.81 µM (active).

On to `CC(C)CCCCCCc1ccc(O)cc1`, for which the half-maximal activity concentration (AC50) was 15.9 µM (active).

As for `CCCCC(CC)COC(=O)c1ccccc1C(=O)O` (configuration not stated), the AC50 is 13.2 µM (active).

For `CC(C)(c1ccc(O)cc1)c1ccc(O)cc1`, the molecule was called inactive.

In the case of `Oc1ccc(C(c2ccc(O)cc2)C(Cl)(Cl)Cl)cc1`, the result was inactive.

In the case of `O=C(c1ccc(O)cc1O)c1ccc(O)cc1O`, the outcome was inactive.

As a reminder, the AC50 is the concentration at which the activity in the assay is half-maximal.
